Experimental data taken from PubChem BioAssay (EPA / NIEHS).
Inconclusive results are not listed. The source made the active and inactive calls. Rule for the calls, unless noted: active = hit-call score of the fitted dose curve at least 0.9, where 1 is the maximum; inconclusive = response in the unintended direction; inactive = score below 0.9.

How the values were obtained:
[1] = biological target: Estrogen receptor beta (Homo sapiens) (UniProt Q92731); assay: OT_ER_ERbERb_1440: Odyssey Thera (OT) 24-hour HEK293T Protein-Complementation Assay for Estrogen Receptor-beta/-beta Homodimer (AID 2283380);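 note: scored as signal increase over DMSO baseline for both agonists and antagonists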
In short: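 HEK293T cells stably expressing ER beta LBD (aa 310-547) homodimer fragment-complementation reporter, dosed 24 h. Cells formaldehyde-fixed, Draq5-stained; gain in nuclear (agonist) or nuclear plus cytoplasmic (antagonist) fluorescence versus DMSO read by laser scanning cytometry.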

[2] = biological target: Bile acid receptor (Homo sapiens) (UniProt Q96RI1); assay: OT_FXR_FXRSRC1_0480: Odyssey Thera (OT) 8-hour HEK293T Protein-Complementation Assay for Farnesoid X receptor/SRC-1 Co-activator (AID 2283383)
In short: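 Readings were taken 8 h after dosing HEK293T cells in a split-reporter complementation format pairing FXR with SRC-1. Increased fluorescence relative to DMSO-treated wells defined activity.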

[3] = biological target: Retinoic acid receptor RXR-alpha (Homo sapiens) (UniProt P19793); assay: OT_NURR1_NURR1RXRa_1440: Odyssey Thera (OT) 24-hour HEK293T Protein Complementation Assay for Nurr1/retinoid X receptor (RXR) (AID 2283386)
In short: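 Cell-based binding reporter: HEK293T cells, 24 h exposure, fluorescence-detected fragment complementation, DMSO as baseline.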

[4] = biological target: Peroxisome proliferator-activated receptor gamma (Homo sapiens) (UniProt P37231); assay: OT_PPARg_PPARgSRC1_0480: Odyssey Thera (OT) 8-hour Protein-Complementation Assay for Peroxisome Proliferator-activated Receptor Gamma / SRC-1 Co-activator (AID 2283387)
In short: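 Read-out: 488 nm N/C fluorescence ratio from complemented Venus YFP fragments, ≥350 cells per image, gain-of-signal fitted against DMSO baseline. Fusions of PPARg/SRC-1 with IFP1/IFP2 expressed transiently in HEK293T; compounds applied 8 h.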

[5] = biological target: Retinoic acid receptor RXR-alpha (Homo sapiens) (UniProt P19793); assay: OT_NURR1_NURR1RXRa_0480: Odyssey Thera (OT) 8-hour HEK293T Protein Complementation Assay for Nurr1/retinoid X receptor (RXR) (AID 2283385)
In short: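 Gain in fluorescent complementation signal over DMSO, measured 8 hours after chemical dosing of human kidney HEK293T cells, indicated enhanced Nurr1–RXRα association.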

[6] = biological target: Peroxisome proliferator-activated receptor gamma (Homo sapiens) (UniProt P37231); assay: OT_PPARg_PPARgSRC1_1440: Odyssey Thera (OT) 24-hour Protein-Complementation Assay for Peroxisome Proliferator-activated Receptor Gamma/ SRC-1 Co-activator (AID 2283388)
In short: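 HEK293T cells transiently transfected with PPARg and SRC-1 fused via (Gly4Ser)2 linker to split Venus YFP fragments (IFP1/IFP2) were dosed 24 h; fixed, Draq5-stained, imaged at 488/635 nm; nuclear/cytoplasmic fluorescence ratio scored versus DMSO baseline, gain-of-signal.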

[7] = biological target: Estrogen receptor (Homo sapiens) (UniProt P03372); assay: OT_ERa_GFPERaERE_0480: Odyssey Thera (OT) 8-hour HeLa Transcription Induction Assay for Estrogen Receptor (AID 2283381; active = hit-call score of the fitted dose curve at least 0.9, where 1 is the maximum; inactive = score below 0.9)
In short: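 An 8 h HeLa transcription-induction format with a GFP reporter under ERE control, read by fluorescence microscopy; single endpoint fitted positively with DMSO as baseline.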

[8] = biological target: Estrogen receptor (Homo sapiens) (UniProt P03372); assay: OT_ERa_GFPERaERE_0120: Odyssey Thera (OT) 2-hour HeLa Transcription Induction Assay for Estrogen Receptor (AID 2283382)
In short: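 Two-hour compound treatment of HeLa cells preceded microscopy imaging of an inducible fluorescent reporter. Image-based quantification gave one endpoint, analysed for signal increase relative to DMSO controls.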

[9] = biological target: Agonist Androgen Response Element (ARE), AR (gene 367) (UniProt P10275); assay: OT_AR_ARELUC_AG_1440: Odyssey Thera (OT) 24-hour CHO-K1 Luciferase Assay for Agonist Androgen Response Element (ARE) (AID 2283379)
In short: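 Gain-of-signal reporter endpoint: cells (CHO-K1, hamster) are treated 24 h, luciferin/ATP reagent added, and luminescence compared with DMSO baseline.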

[10] = CEETOX_H295R_OHPREG: CeeTox H295R High-throughput Steroidogenesis Assay for OH-Pregnenolone (OHPREG) (AID 2283434; active = hit-call score of the fitted dose curve at least 0.9, where 1 is the maximum; inactive = score below 0.9); conditions: actives raise or lower the signal
In short: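 H295R, 10 uM forskolin pre-stim 48 h; test chemical 48 h, 0.1% DMSO final. MTBE extraction, reverse-phase C18 HPLC-ESI+ MS/MS of medium. Gain/loss vs DMSO; viability by MTT in same wells.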

Measured: AC50

Chain of Estrogen receptor (Homo sapiens) (P03372 whole entry, looked up): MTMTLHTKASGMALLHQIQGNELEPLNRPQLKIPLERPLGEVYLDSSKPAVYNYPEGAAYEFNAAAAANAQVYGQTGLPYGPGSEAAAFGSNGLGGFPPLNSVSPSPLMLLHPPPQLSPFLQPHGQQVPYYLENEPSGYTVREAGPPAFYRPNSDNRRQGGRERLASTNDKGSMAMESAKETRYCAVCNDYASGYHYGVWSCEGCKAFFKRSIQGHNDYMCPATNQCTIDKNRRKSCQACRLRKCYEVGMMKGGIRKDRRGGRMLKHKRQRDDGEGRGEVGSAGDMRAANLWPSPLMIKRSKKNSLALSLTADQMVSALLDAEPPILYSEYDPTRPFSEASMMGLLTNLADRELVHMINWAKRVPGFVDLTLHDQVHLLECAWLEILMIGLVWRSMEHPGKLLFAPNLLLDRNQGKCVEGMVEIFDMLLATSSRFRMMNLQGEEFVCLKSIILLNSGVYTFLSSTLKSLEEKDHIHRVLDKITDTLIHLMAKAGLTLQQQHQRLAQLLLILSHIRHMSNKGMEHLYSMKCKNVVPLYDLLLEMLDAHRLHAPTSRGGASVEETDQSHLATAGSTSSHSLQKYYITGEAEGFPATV
Chain of Retinoic acid receptor RXR-alpha (Homo sapiens) (P19793 whole entry, looked up, the tested form may be a part): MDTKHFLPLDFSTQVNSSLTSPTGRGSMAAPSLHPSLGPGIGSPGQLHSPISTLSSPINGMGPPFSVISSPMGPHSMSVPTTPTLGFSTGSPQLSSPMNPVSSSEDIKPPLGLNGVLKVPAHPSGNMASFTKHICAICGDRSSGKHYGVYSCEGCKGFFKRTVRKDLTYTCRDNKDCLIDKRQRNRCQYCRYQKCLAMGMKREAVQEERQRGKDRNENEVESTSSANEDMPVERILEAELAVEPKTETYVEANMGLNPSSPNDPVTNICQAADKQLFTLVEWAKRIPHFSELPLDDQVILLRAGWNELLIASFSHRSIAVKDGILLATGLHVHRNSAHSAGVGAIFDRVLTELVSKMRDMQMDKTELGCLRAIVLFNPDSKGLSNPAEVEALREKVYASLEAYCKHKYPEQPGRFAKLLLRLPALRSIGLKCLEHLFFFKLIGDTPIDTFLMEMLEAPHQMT
Chain of Bile acid receptor (Homo sapiens) (Q96RI1 whole entry, looked up): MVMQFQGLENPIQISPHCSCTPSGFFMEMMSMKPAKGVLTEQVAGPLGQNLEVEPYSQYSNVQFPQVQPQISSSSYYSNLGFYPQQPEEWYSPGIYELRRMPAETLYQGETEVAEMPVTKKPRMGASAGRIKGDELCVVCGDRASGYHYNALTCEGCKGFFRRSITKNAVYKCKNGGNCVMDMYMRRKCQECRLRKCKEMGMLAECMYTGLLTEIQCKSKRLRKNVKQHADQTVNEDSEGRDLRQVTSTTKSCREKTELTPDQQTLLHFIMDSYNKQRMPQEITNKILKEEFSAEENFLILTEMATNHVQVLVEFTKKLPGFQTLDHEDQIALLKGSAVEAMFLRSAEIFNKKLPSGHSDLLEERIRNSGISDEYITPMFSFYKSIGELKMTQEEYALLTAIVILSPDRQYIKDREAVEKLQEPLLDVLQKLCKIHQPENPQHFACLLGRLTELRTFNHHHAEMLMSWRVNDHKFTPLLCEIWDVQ
Chain of Estrogen receptor beta (Homo sapiens) (Q92731 whole entry, looked up, the tested form may be a part): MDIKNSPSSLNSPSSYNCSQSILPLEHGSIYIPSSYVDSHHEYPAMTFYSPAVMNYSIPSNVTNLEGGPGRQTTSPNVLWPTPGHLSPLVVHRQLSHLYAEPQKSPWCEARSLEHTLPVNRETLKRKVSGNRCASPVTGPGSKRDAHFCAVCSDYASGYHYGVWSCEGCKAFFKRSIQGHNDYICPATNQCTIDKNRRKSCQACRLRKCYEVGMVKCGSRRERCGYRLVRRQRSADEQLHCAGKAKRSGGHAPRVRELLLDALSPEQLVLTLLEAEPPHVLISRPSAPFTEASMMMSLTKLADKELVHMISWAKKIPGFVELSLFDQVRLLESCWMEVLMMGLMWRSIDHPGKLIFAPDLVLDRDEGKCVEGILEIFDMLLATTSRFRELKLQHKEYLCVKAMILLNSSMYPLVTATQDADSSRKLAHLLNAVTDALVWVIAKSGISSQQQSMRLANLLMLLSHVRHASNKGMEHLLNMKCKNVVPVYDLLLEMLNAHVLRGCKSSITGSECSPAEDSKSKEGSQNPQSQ
Chain of Peroxisome proliferator-activated receptor gamma (Homo sapiens) (P37231 whole entry, looked up, the tested form may be a part): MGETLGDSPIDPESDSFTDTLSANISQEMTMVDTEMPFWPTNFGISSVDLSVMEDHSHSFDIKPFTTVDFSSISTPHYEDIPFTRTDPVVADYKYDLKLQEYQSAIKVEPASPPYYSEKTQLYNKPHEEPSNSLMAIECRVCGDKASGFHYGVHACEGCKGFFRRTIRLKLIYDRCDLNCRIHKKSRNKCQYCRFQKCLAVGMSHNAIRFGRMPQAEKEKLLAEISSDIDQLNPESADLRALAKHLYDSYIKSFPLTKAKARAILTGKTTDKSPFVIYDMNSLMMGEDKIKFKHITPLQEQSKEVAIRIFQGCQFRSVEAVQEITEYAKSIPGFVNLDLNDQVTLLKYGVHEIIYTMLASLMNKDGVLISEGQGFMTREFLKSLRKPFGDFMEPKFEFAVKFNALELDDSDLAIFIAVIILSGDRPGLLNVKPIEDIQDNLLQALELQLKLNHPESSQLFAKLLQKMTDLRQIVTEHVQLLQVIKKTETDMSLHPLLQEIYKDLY
Chain of Agonist Androgen Response Element (ARE), AR (gene 367) (P10275 whole entry, looked up): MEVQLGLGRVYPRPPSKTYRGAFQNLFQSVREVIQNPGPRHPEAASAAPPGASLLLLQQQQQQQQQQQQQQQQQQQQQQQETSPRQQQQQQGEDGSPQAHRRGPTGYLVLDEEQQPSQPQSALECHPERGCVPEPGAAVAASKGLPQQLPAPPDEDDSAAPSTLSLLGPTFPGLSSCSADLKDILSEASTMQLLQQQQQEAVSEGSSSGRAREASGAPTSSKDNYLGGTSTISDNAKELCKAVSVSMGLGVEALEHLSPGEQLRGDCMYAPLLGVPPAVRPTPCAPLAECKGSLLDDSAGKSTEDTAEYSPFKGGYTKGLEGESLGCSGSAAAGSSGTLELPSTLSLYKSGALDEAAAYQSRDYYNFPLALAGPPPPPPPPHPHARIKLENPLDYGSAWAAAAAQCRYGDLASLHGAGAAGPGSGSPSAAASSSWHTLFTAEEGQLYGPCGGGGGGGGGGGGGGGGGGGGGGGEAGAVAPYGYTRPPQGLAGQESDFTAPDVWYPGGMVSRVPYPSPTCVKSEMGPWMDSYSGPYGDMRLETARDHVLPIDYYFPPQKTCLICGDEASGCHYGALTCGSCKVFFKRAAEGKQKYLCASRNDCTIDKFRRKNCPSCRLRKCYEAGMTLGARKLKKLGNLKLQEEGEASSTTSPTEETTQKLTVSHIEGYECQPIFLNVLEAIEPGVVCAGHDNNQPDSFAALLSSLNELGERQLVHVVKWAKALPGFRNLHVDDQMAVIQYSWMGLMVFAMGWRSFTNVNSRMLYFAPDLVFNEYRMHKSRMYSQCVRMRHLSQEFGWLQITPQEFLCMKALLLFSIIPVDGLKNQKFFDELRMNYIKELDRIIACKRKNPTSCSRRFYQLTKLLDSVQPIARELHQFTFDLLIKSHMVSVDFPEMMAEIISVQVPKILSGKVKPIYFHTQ

O=[N+]([O-])c1ccc(O)cc1C(F)(F)F
inactive: [2] | [4]
active: [1] 68.4 µM | [3] 86.8 µM

O=C(CC(=O)c1ccccc1)c1ccccc1
active: [1] 85.9 µM | [3] 81.5 µM
inactive: [2] | [5] | [4]

COS(=O)(=O)O
inactive: [1] | [2] | [3]

CCCCCCC(=O)c1ccccc1
inactive: [1] | [2] | [5] | [3] | [4] | [6]

C=C(C)C(=O)OCCOC1CC2CC1C1C=CCC21 (configuration not stated)
active: [2] 72.3 µM
inactive: [1] | [5] | [4]

CCOC(=O)c1ccc(N)cc1
active: [3] 31.8 µM
inactive: [1] | [2] | [5] | [4] | [6]

O=C(Nc1ccc2c(O)c(N=Nc3ccc(N=Nc4ccc(S(=O)(=O)O)cc4)cc3)c(S(=O)(=O)O)cc2c1)c1ccccc1
inactive: [1] | [7] | [8] | [5] | [3] | [4]

CCCCCCCCSCCO
inactive: [9] | [5] | [3] | [4] | [6]
active: [2] 74.1 µM

C[C@H]1O[C@@H](O[C@H]2[C@@H](O)C[C@H](O[C@H]3[C@@H](O)C[C@H](O[C@H]4CC[C@@]5(C)[C@H](CC[C@@H]6[C@@H]5C[C@@H](O)[C@]5(C)[C@@H](C7=CC(=O)OC7)CC[C@]65O)C4)O[C@@H]3C)O[C@@H]2C)C[C@H](O)[C@@H]1O
inactive: [9] | [1] | [4] | [6]

CCCCCCCCN1CCCC1=O
inactive: [1] | [5] | [3] | [4] | [6] | [10]
active: [2] 50 µM

Cc1cc(=O)oc2cc(N(C)C)ccc12
active: [2] 50 µM | [10] 45.6 µM
inactive: [1] | [5] | [3] | [4] | [6]

CC(=O)O[C@@H]1CC2CCC1(C)C2(C)C (some centres not stated)
inactive: [1] | [2] | [5] | [3] | [4]

CCc1cc(Cc2cc(CC)cc(C(C)(C)C)c2O)c(O)c(C(C)(C)C)c1
inactive: [9] | [1] | [4] | [6]

OCc1cccc(Oc2ccccc2)c1
inactive: [9] | [2] | [5] | [4] | [10]
active: [1] 59.1 µM

C=CC(C)(O)CCC=C(C)C (configuration not stated)
inactive: [1] | [2] | [5] | [4]

CCOC(=O)[C@@H](C)Oc1ccc(Oc2nc3ccc(Cl)cc3o2)cc1
active: [2] 24 µM
inactive: [9] | [1] | [5] | [3] | [4] | [6] | [10]

CC1CCC(C(C)C)C(O)C1 (configuration not stated)
inactive: [9] | [1] | [2] | [3] | [4]

C1=CC2C3C=CC(C3)C2C1 (configuration not stated)
inactive: [1] | [2] | [5] | [3]

CCCCCCCCCCCCCC(=O)OCC(O)CO (configuration not stated)
active: [2] 79.8 µM
inactive: [9] | [1] | [5] | [3]

Nc1ccccc1[N+](=O)[O-]
inactive: [1] | [2] | [5] | [3] | [4] | [6]

CC(C)CCCCCCc1ccc(OCCOCCO)cc1
active: [9] 3.19 µM | [1] 25 µM
inactive: [7] | [8] | [3] | [4]

CSCCC=O
inactive: [1] | [2] | [5] | [4] | [6]

O=C1NC2NC(=O)NC2N1 (configuration not stated)
active: [1] 7.06 µM
inactive: [2] | [5] | [3] | [4] | [6]

c1ccc(Oc2ccccc2)cc1
inactive: [1] | [2] | [5]

CCCCCCCCCCCCN1CCCCCC1=O
active: [2] 11.3 µM | [5] 44.3 µM
inactive: [1]

CC(=O)O[C@H]1C[C@@H]2CC[C@@]1(C)C2(C)C
inactive: [1] | [2] | [5] | [4] | [6]
active: [9] 31.8 µM

C=CC(=O)OCCCC
inactive: [1] | [2] | [5] | [3]

CCCCCCCCCCCC(=O)OCC(O)CO (configuration not stated)
inactive: [1] | [7] | [8] | [5] | [3] | [4] | [6]

CCCCOC(=O)CCCCCCCC(=O)OCCCC
inactive: [1] | [2] | [5] | [3] | [4] | [6]

CCc1ccc(O)cc1
inactive: [9] | [1] | [5] | [3] | [4] | [6]

CCCCCC(C=O)=Cc1ccccc1
inactive: [1] | [2] | [5] | [4]

CCCCCCCCC=CCCCCCCCC1=NCCN1CCO
inactive: [9] | [4] | [6]

Nc1ccc(N)c2c1C(=O)c1ccccc1C2=O
inactive: [1] | [10]
active: [9] 1.71 µM
